# Assay outcomes from PubChem BioAssay.
# VACV mCherry inh = vaccinia inhibition (mCherry reporter). 310,000 compounds, 0.63% hits. Vaccinia virus mCherry reporter infection, fluorescence. Potency, µM (highest dose often 36.5 µM), most hits filed as inhibitors. AID 720579; calls by dose curve; tested in A549 cells; further: nearly all actives have a fitted effect of over 35% in size
# Pf growth 48h = inhibits P. falciparum growth in the first generation, 48 h; AID 504832; Potency, µM (titrated, usually from 28.7 µM), hits mostly inhibitors; P. falciparum luciferase growth in erythrocytes, 48 h; 310,000 compounds, 5.9% hits
#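 Firefly luciferase activity from engineered P. falciparum reports growth; inhibitors lower the luminescent signal. Cultures contained 2% hematocrit erythrocytes at 0.1% final parasitemia.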
# NS1 function inh = inhibitors of influenza NS1 protein function. Potency, µM (highest dose often 46.1 µM). 270,000 compounds, 0.4% hits; calls by dose curve; further: actives are rising curves; nearly all actives have a fitted effect of over 50% in size
#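 S. cerevisiae expressing influenza A NS1, grown in glucose, washed, then diluted 1:100 into pH 6.0 -URA galactose medium with 23 nl compound. Growth recovery read as OD600; NS1-free strain serves as control.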
# Vaccinia Venus = inhibitors of vaccinia virus (Venus reporter). 330,000 compounds, 0.46% hits. Vaccinia virus Venus reporter expression, fluorescence. Potency, µM (series often up to 36.5 µM), usual class: inhibitors; calls by dose curve; tested in A549 cells; further: nearly all actives have a fitted effect of over 30% in size
# HCV inhibitor = blocks hepatitis C virus; Huh7.5.1 HCVcc-Cre infection, luciferase reporter, 44 h; Potency, µM (series often up to 41.8 µM), most hits filed as inhibitors; 340,000 compounds, 3.4% hits
#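 1,000 cells/well; 4 h culture; + compound; + HCVcc-Cre (~0.5 moi); 44 h; luciferase substrate, RT 15 min; read 15 sec.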
# Pf growth 96h = inhibits malaria parasite growth, 96 h | P. falciparum luciferase reporter growth, 96 h | Potency, µM (highest dose often 28.7 µM), most hits filed as inhibitors | 320,000 compounds, 6.9% hits | AID 504834
#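 Two-generation exposure (96 h) targets delayed-death phenotype. Reporter parasites carrying integrated firefly luciferase, in red cells at 2% hematocrit and 0.05% parasitemia final, kept at 37 C, 5% CO2; luminescence loss indicates inhibition.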
# Numbers stand for hits; – = inactive; ? = inconclusive; · = no result shown; [ ] = dose if it differs, or a comment. Only some compounds are listed: those with a hit (about 11% of all), similar ones and a draw of the others. Unless noted, the call rests on the fitted dose curve; in most records, active means well fitted inhibition curve with a large enough effect; inconclusive means small, poorly fitted or top-dose-only effect, or another doubt; inactive means no such curve, though single readings can be large or run the other way.
SMILES,VACV mCherry inh,Pf growth 48h,NS1 function inh,Vaccinia Venus,HCV inhibitor,Pf growth 96h
CCN(CCC(=O)O)c1ccccc1,–,–,–,–,–,·
Cc1sc2nc(CN3CCOCC3)nc(N3CCOCC3)c2c1C,·,·,–,–,–,?
COc1ccc(C(=O)N/N=C/c2ccccn2)cc1OC,–,?,·,–,–,?
CCS(=O)(=O)N1CCC(C(=O)NC2CCCCCCC2)CC1,–,–,–,–,–,–
CC1(C)CC(NC(=O)c2ccc(-c3ccc([N+](=O)[O-])cc3)o2)CC(C)(C)N1,?,10µM,–,–,–,?
CCOC(=O)c1c(C)[nH]c(C(=O)OCC(=O)N2CCN(S(=O)(=O)c3ccccc3)CC2)c1C,·,·,–,·,–,–
COC(=O)C1=C(c2c(C)noc2C)C[C@@H]2CC[C@H]1N2C(=O)N1CCOCC1,–,–,·,–,–,–
CCC(C)c1ccccc1NC(=O)COC(=O)C1=NN(c2ccccc2)C(=O)CC1 (stereo not given),–,·,·,–,–,·
O=S(=O)(c1ccc2c(c1)OCCO2)N1CCN(c2cccc(Cl)c2)CC1,·,–,–,–,–,·
Cn1c2ccccc2c2cc([N+](=O)[O-])ccc21,–,–,–,–,?,–
CC(C)c1nc2sc(C(=O)O)c(N)c2c2c1CCCC2,–,?,–,–,–,13µM
CCCCCCCCn1c(=O)c(C(=O)OC)c(N)c2ccccc21,?,14.7µM,–,?,12.6µM,?
CCN1CCN(C(C(=O)NC2CCCC2)c2ccc(Cl)cc2)CC1 (stereo not given),–,·,–,–,–,12µM
CCc1cccc(NC2c3ccccc3C(=O)N2c2ccc(C)cn2)c1 (stereo not given),–,·,–,–,?,?
COc1ccc(N2C(=O)C3CCCN3C2c2cccc(C)c2)cc1 (stereo not given),·,·,?,·,–,?
COCCCNC(=S)Nc1cccc2ncccc12,–,–,·,–,–,–
COc1ccc(CCN(C)CCCC(C#N)(c2cc(OC)c(OC)c(OC)c2)C(C)C)cc1OC (stereo not given),–,12µM,–,–,?,5.2µM
O=C(Oc1ccc(Br)cc1C(=S)N1CCCC1)c1ccccc1F,–,–,–,–,–,–
CC(C)(C)N(Cc1ccccc1)C(=O)c1ccc2c(c1)OCCO2,–,–,–,–,–,–[5.75 µM]
COCC(=O)N1CCC(Oc2ccc(C(=O)NCCCC3CCCC3)cc2)CC1,–,–,–,–,?,7.4µM
CN1Cc2cc(C(=O)c3cc(Cl)cc(CSc4ncccn4)c3O)cnc2NC1=O,·,–,–,·,·,9.28µM
Clc1ccc(NCc2nncn2-c2ccccc2)cc1,·,–,–,–,–,–
COc1cc2[nH]c(=O)c(C(=O)NCc3ccc(F)cc3)c(O)c2cc1OC,·,–,–,·,–,3.29µM
CC(CC(=O)NCc1ccc(Cl)cc1)c1ccccc1 (stereo not given),·,–,–,·,–,?
OC1(c2ccccc2)CCNC2CCCCC21 (stereo not given),–,–,–,–,–,10.4µM
SMILES,VACV mCherry inh,Pf growth 48h,NS1 function inh,Vaccinia Venus,HCV inhibitor,Pf growth 96h
COCCN(Cc1ccccc1)C(=O)C1CCN(S(=O)(=O)c2ccc3c(c2)OCCO3)CC1,·,?,·,·,–,12µM
CCO[C@H]1OC(C(=O)N2CCN(Cc3ccc4c(c3)OCO4)CC2)=C[C@@H](C2CCCCC2)[C@@H]1CCCO,–,?,–,?,?,4.1µM
Cc1ccc(-c2nc3c(=O)n(C)c(=O)nc-3n(C)n2)cc1,2.82µM,·,·,0.891µM,·,·
C=CCc1ccc(OCCCCNC2CCCC2)c(OC)c1,–,–,–,–,10µM,–
CCCCn1c(C)c(C(=O)OCC)c2c(CN3CCCC3)c(O)ccc21,·,·,–,·,?,4.7µM
O=C1C2CC=C(Cl)CC2C(=O)N1CCC[n+]1cccc2ccccc21 (stereo not given),–,9.3µM,–,–,–,?
O=c1c2ccccc2c(C=NCCCN2CCOCC2)c(O)n1Cc1ccccc1,–,10µM,–,–,–,–
Cc1cc(C)n(-c2nc3ccccc3nc2Nc2ccc3[nH]c(=O)[nH]c3c2)n1,–,–,–,–,11µM,·
Cc1ccc(CNC(=O)CSc2c3c(nc4ccc(Cl)cc24)CCCC3)o1,–,·,–,–,?,?
CCOc1ccc2ccccc2c1CNCCc1ccc(S(N)(=O)=O)cc1,·,12µM,–,·,–,?
O=C(c1ccc(F)cc1)N1CCN(S(=O)(=O)c2ccc3c(c2)OCCO3)CC1,–,·,·,–,·,·
CN1C[C@H](C(=O)N[C@]2(C)O[C@@]3(O)[C@@H]4CCCN4C(=O)[C@H](Cc4ccccc4)N3C2=O)CC2c3cccc4[nH]cc(c34)C[C@H]21 (stereo not given in full),–,1.85µM,·,–,–,1.31µM
O=C(NCc1ccc(F)cc1)C1(c2cccs2)CCOCC1,–,–,–,–,–,?
Cc1ccccc1N(CC(=O)NCCSC1CCCCC1)S(=O)(=O)c1ccccc1,·,?,–,·,–,?
CC(C)CNC(=S)NNC(=O)c1csc2c1CCC(C)C2 (stereo not given),·,·,–,·,?,6.57µM
O=C(CCN1C(=O)C2CC=C(Cl)CC2C1=O)NC1CCCCC1 (stereo not given),–,·,–,–,–,–
Cc1oc(-c2ccccc2)nc1C(=O)OCC(=O)NCc1ccc(F)cc1,–,·,·,–,·,·
Cc1ccccc1OCC(O)CNC1CCC(NCC(O)COc2ccccc2C)CC1 (stereo not given),3.2µM,0.93µM,–,10µM,?,3.7µM
CCOc1ccc(CN2CCN(C(=O)c3cccc(F)c3)CC2)cc1,–,–,–,–,11µM,–
CCOc1ccc(N(CC(=O)Nc2cccnc2)S(=O)(=O)c2ccc(C)cc2)cc1,–,13µM,·,–,–,–
Cc1c(Cc2ccccc2)sc(/N=C/c2ccc3ccccc3c2)c1C(N)=O,–,–,?,–,–,–
Cc1ccc(C(c2nnnn2C2CCCC2)N2c3ccccc3CC2C)cc1 (stereo not given),–,13.1µM,–,–,–,?
CCn1cc(C(=O)O)c(=O)c2cnc(N3CCN(C(=S)Nc4ccccc4)CC3)nc21,–,0.12µM,?,–,–,?
Nc1c(S(=O)(=O)c2cccs2)c2nc3ccccc3nc2n1/N=C/c1cccc(O)c1,?,?,–,11.2µM,7.94µM,·
CN(C)Cc1cc(CN(C)C)c(O)c(CCc2ccccc2)n1,·,·,–,·,–,–
CCOC(=O)C1(Cc2cccc(OC)c2)CCCN(C(=O)c2ccc(OC)o2)C1 (stereo not given),–,?,–,–,?,–
Cc1ncsc1CCOC(=O)c1ccccc1,–,–,–,–,–,–
CCOC(=O)c1c(C)n(C)c2ccc(O)c(CN3CCN(C)CC3)c12,–,–,–,–,?,–[5.75 µM]
C=C[C@@H]1C[C@@]1(C)[C@@H](NP(=O)(c1ccccc1)c1ccccc1)c1ccccc1,–,?,–,–,–[8.37 µM],?
CCCCOC(=O)c1ccc(NC(=S)N2CCN(c3ncc4c(=O)c(C(=O)O)cn(CC)c4n3)CC2)cc1,·,2.6µM,–,·,–,1.3µM
